Only some compounds are listed: those with a hit (about 19% of all), similar ones and a draw of the others.
DT40 TDP1 no CPT: qHTS for Inhibitors of human tyrosyl-DNA phosphodiesterase 1 (TDP1): qHTS in cells in absence of CPT; 15% of 420,000 active; DT40 Tdp1-/- hTDP1 cells, no CPT, ATP luminescence, 48 h; Potency, µM (top dose mostly 46.2 µM), inactives show at the highest dose activity change, negative = growth inhibition, hits mostly inhibitors; also: potency is read from the fitted curve at half-maximal effect; % is scaled to controls: 0 for no effect and ±100 for the full control effect; nearly all actives have a fitted effect of over 55% in size
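Growth of hTDP1-complemented DT40 Tdp1-knockout cells is measured by ATP luminescence after at least 48 hr compound exposure at 37 °C, with DMSO substituting for the 20 nM CPT used in the parallel screen.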
IL1B secr inh: inhibitors of inflammasome signaling (IL-1 beta secretion); THP-1 LPS/ATP IL-1B secretion, AlphaLISA, 16 h; stronger effect = lower value; activity change, % at 57.5 µM; 4.7% of 360,000 active; AID 743279; in the data active = activity change below about -50%; inconclusive = mostly about -30% to -49%; also: % is scaled to controls: 0 for no effect and ±100 for the full control effect
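Secreted IL-1B measured by AlphaLISA bead assay after 16 h compound exposure of THP-1 cells; compounds (final up to 57.5 uM) added 1 h before LPS (250 ng/mL) and ATP (1.25 mM) stimulation; lower signal means less secretion.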
TGFb inhibitor: blocks TGF-b signaling | HepG2 CAGA-GFP TGF-b/SMAD3 reporter, GFP fluorescence, 18 h; TGF-beta stimulated, 500 pg/mL final | Potency, µM (top dose mostly 46.1 µM), for the others: top-dose activity, negative = inhibition, actives largely listed as inhibitors | 1.2% of 410,000 active | AID 588855; also: potency is read from the fitted curve at half-maximal effect; % is scaled to controls: 0 for no effect and ±100 for the full control effect; nearly all actives have a fitted effect of over 65% in size
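Inhibition of TGF-beta-driven CAGA-GFP reporter expression in HEPG2 cells is measured by cellular GFP fluorescence after 18 h stimulation with 500 pg/mL recombinant TGF-beta in 1% FBS medium at 37 degrees C.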
TDP1 block: blocks human tyrosyl-DNA phosphodiesterase 1. Q9NUW8. 0.28% of 350,000 active. Potency, µM (highest dose often 130 µM), for inactives: top-dose activity change, negative = inhibition, usual class: inhibitors. recombinant TDP1, AlphaScreen DNA substrate cleavage. AID 485290; also: potency is read from the fitted curve at half-maximal effect; % is scaled to controls: 0 for no effect and ±100 for the full control effect; nearly all actives have a fitted effect of over 40% in size
Target sequence (Q9NUW8 whole entry, looked up): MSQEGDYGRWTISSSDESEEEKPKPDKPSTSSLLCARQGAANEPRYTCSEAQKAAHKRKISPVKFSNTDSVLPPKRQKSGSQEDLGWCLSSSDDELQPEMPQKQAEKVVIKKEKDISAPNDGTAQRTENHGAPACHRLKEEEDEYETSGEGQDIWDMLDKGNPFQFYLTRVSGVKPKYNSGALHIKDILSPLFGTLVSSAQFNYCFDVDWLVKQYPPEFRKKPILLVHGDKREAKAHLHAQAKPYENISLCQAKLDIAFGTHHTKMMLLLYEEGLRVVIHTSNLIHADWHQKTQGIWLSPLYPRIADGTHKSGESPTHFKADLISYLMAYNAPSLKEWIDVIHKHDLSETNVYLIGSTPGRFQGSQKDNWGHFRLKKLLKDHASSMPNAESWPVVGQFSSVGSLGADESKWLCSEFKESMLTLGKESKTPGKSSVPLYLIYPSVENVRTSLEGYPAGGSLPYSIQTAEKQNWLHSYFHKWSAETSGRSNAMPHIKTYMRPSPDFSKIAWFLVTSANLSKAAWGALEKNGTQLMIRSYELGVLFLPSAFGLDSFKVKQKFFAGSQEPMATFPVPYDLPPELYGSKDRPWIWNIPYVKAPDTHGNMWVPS
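Tdp1 1 nM final; 15 min RT w/ cpd; substrate 15 nM, 5 min; beads 10 ug/ml, 10 min; AlphaScreen read. Neg ctrl: no enzyme.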
HepG2 tox: counter-screen for TGF-b inhibitors: cytotoxicity in HepG2 cells; HepG2 CAGA-GFP viability, ATP luminescence, 18 h; Potency, µM (top dose mostly 46.1 µM), inactives show top-dose activity change, negative = cytotoxicity, most hits filed as cytotoxic; 0.76% of 410,000 active; also: potency is read from the fitted curve at half-maximal effect
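HepG2 CAGA-GFP cells (1000/well, DMEM with 1% FBS) received compound, then TGF-beta at 500 pg/mL final, and were incubated 18 hours at 37 degrees C. Viability was read by CellTiter-Glo luminescence. Media-only wells were set as complete cell-killing and DMSO as no toxicity.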
TDP1 cell CPT: DT40-hTDP1 cell growth loss with CPT. chicken DT40 Tdp1-/-;hTDP1 cells + 20 nM CPT, ATP luminescence, 48 h. Potency, µM (titrated, usually from 46.2 µM), for the others: top-dose activity change, negative = growth inhibition, usual class: inhibitors. 12% of 420,000 active. AID 686979; also: potency is read from the fitted curve at half-maximal effect; % is scaled to controls: 0 for no effect and ±100 for the full control effect; nearly all actives have a fitted effect of over 55% in size
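Cell growth measured by CellTiter-Glo luminescence after a minimum 48 h, 37 C compound exposure with 20 nM CPT in Tdp1-knockout DT40 cells stably expressing hTDP1, seeded 400/well; qHTS titration format.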
The depositor's hits bear a star; ? = inconclusive; / = no result given; [ ] = another dose, or the depositor's remark. Unless noted, calls follow the shape of the dose curve; as a rule, active = well fitted curve in the direction sought with a large enough effect; inconclusive = small, poorly fitted or top-dose-only effect, or another doubt; inactive = no such curve, though single readings can be large; an effect the other way counts as inactive or inconclusive.

SMILES	DT40 TDP1 no CPT	IL1B secr inh	TGFb inhibitor	TDP1 block	HepG2 tox	TDP1 cell CPT
COc1cccc([C@@H]2Oc3ccc(OC)cc3[C@H](O)[C@H]2O)c1	/	/	/	5%	/	/
CCCCCCC[n+]1ccc(/C=C/c2c[nH]c3ccccc23)c2ccccc21	1.1µM*	/	7.1µM*	/	13µM*	1µM*
COc1ccc(C(=O)NC2CCN(CC(=O)N3CCCCC3)CC2)cc1	-28%	2	-2%	0%	8%	-24%
COc1ccccc1-c1cc(N(C)Cc2ccco2)ncn1	-33%	/	/	/	/	-50%
COc1ccc2cc3cc(C(=O)NCC4CCCO4)oc3nc2c1 (configuration not stated)	-11%	-56*	-5%	4%	-6%	1%
N#CCNC(=O)C1CC(=O)N(CCc2ccc(F)cc2)C1 (configuration not stated)	-2%	0	2%	/	2%	-5%
Cc1ccc(NC(=O)CSCC(=O)N=c2sccn2C)cc1	?	12	0%	-10%[0.505 µM]	-1%	-20%
COc1ccccc1CN(C)C(=O)c1cc(-c2cccs2)nc2ccccc12	16µM*	-11	?	/	-10%	?
COc1ccc(N(CC(=O)Nc2ccccc2C(=O)N2CCCC2)S(C)(=O)=O)cc1	5%	-10	3%	1%	-10%	19%
COc1cccc(N(C(=O)c2ccco2)c2nc(-c3sc(NC(=O)c4ccco4)nc3C)cs2)c1	15µM*	3	?	7%	-25%	15µM*
O=c1[nH]c2cc3c(cc2cc1CN(Cc1nnnn1C1CCCC1)C1CCCC1)OCCO3	26µM*	-7	-19%	4%	-12%	16µM*
O=C(Nc1ccc(Br)cc1)c1cc(S(=O)(=O)NC2CCCC2)ccc1F	21µM*	/	?	0%	-61%	23µM*
CCC1CCCCN1Cc1nc2c(c(=O)n(C)c(=O)n2C)n1CC(C)C (configuration not stated)	?	23	17%	0%	-3%	?
Cc1ccc2c(CC(=O)N3CCOc4ccc(CN5CCOCC5)cc4C3)cc(=O)oc2c1	-18%	/	/	/	/	-3%[9.04 µM]
S=C(NCC1CCCO1)Nc1ccc(Cl)cc1 (configuration not stated)	-23%	7	-3%	-1%	-10%	-13%
O=C(NC(C(=O)c1ccccc1)c1ccccc1)c1ccccc1 (configuration not stated)	?	15	7%	/	0%	0%
O=C(CCn1cnc2ccccc2c1=O)Nc1nc(-c2ccc(Br)cc2)cs1	16µM*	-9	4%	3%	0%	?
COc1cc(-c2noc(C)c2/C=C/c2ccc(OC(C)=O)cc2)cc(OC)c1OC	0.82µM*	67	?	/	-1%	0.73µM*
CS(=O)(=O)c1nc(S(=O)(=O)c2ccc(Cl)cc2)c(NCCCn2ccnc2)s1	20%	-56*	0%	-13%	1%	5%
COc1ccc(NC(=O)CN(C)C(=O)/C=C/c2cn(-c3ccccc3)nc2-c2ccc(F)cc2)cc1	23µM*	-21	3%	-9%	-1%	?
CC(Oc1ccccc1)C(=O)N[C@@H]1C(=O)N2C(C(=O)OCC3CCCCC3)C(C)(C)S[C@H]12 (some centres not stated)	-11%	/	?	/	-4%	-7%
CCCC1C2C(=O)N(c3cccc(C)c3)C(=O)C2ON1c1ccccc1 (configuration not stated)	2%	-11	1%	1%	-34%	-7%
COc1ccc(NC(=O)C(NC(=O)/C=C\c2ccc3c(c2)OCO3)c2ccc(C)cc2)cc1 (configuration not stated)	-21%	/	9%	6%	0%	-9%
Cc1cc(C)cc(NC(=O)c2cc3c(=O)n(Cc4ccco4)ccc3nc2C)c1	?	/	0%	6%	-2%	?
CCCCOC(=O)c1[nH]c2c(c1C)C(=O)CC(c1cc(OC)c(OC)c(OC)c1)C2 (configuration not stated)	5.2µM*	4	-20%	2%	-27%	6.5µM*
SMILES	DT40 TDP1 no CPT	IL1B secr inh	TGFb inhibitor	TDP1 block	HepG2 tox	TDP1 cell CPT
O=C(NC(=S)Nc1ccccc1N1CCCCC1)c1ccc(-c2cccc([N+](=O)[O-])c2)o1	23µM*	-11	-2%	0%	-8%	?
CCn1cc(C(=O)O)c(=O)c2cc(F)c(N/N=C/c3ccccc3)cc21	13µM*	0	-17%	3%	5%	?
Cc1ccc(C(NC(=O)N2CCOCC2)=C(Cl)Cl)cc1F	16µM*	-101*	?	2%	-42%	6.5µM*
Cc1ccc(-c2cccc(CN3CCN(C4CCN(C(C)C)CC4)C(CCO)C3)c2)o1 (configuration not stated)	7.3µM*	?	-9%	6%	-31%	?
CC(=O)CSc1nc(-c2ccccc2)[nH]c1S(=O)(=O)c1ccc(C)cc1	3.3µM*	/	-28%	3%	-23%	?
CCOc1ccc2nc(SC3CC(=O)N(c4ccc(OC)cc4)C3=O)sc2c1 (configuration not stated)	4.6µM*	-4	?	6%	-24%	2.9µM*
COc1ccc(NC(=O)c2oc3c(c2C)-c2nn(Cc4ccccc4Cl)cc2CC3)cc1OC	21µM*	/	?	1%	-10%	21µM*
O=C(O)c1ccccc1C(=O)NCc1ccccc1	-23%	11	8%	7%	-9%	2%
Cn1c(=O)n(C)c2cc(NC(=O)COc3ccc(F)cc3)ccc21	?	40	2%	/	2%	?
Cc1ccc(S(=O)(=O)N2CCN(C)CC2)c(C)c1N(C)S(=O)(=O)c1ccc(Cl)cc1	23µM*	-13	24%	-5%	-6%	?
CC(=O)Nc1cccc(-c2csc(Nc3ccc(C)cn3)n2)c1	?	-100*	?	3%	-34%	-29%
COc1ccc(C=O)cc1COc1ccc(Cl)cc1[N+](=O)[O-]	21µM*	12	3%	0%	-7%	?
CCc1ccccc1NC(=O)c1ccc2c(c1)N(Cc1cccc(Cl)c1)C(=O)c1ccccc1S2(=O)=O	/	/	2%	6%	-4%	/
Cc1cccc(Cn2ccn(Cc3ccc(Cl)cc3)c(=O)c2=O)c1	-12%	/	12%	4%	1%	?
COc1ccc(C2c3c(oc4ccc(Cl)cc4c3=O)C(=O)N2CCCN(C)C)cc1OC (configuration not stated)	?	/	4%	-3%	11%	-15%
COc1ccc(CCNc2oc(-c3ccc(OC)c(OC)c3)nc2C#N)cc1	?	-4	-2%	1%	-15%	11µM*
O=C(COc1ccc(F)cc1)N/N=C/c1cccc2cccnc12	16µM*	164	4%	/	-4%	21µM*

Compound activity: PubChem, National Center for Advancing Translational Sciences (NCATS)
